The list is not random: actives were taken first. Their share in the collection is about 19%.
KB-3-1 cytotox: KB-3-1 parental cell cytotoxicity; KB-3-1 viability, CellTiter-Glo ATP luminescence, 72 h; Potency, µM (titrated, usually from 46.1 µM), actives largely listed as cytotoxic; 400,000 compounds, 1.4% hits; AID 1347075; also: nearly all actives have a fitted effect of over 60% in size
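KB-3-1 parental drug-naive adenocarcinoma cells in DMEM/10% FBS, incubated 72 h at 37 C with pin-transferred compounds across a concentration series. Viability by CellTiter-Glo luminescence; concentration-response curves fitted after normalization.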
TDP1 cell CPT: growth inhibition of DT40 Tdp1-/-;hTDP1 cells with camptothecin (screen for TDP1 inhibitors); 420,000 compounds, 12% hits; Potency, µM (series often up to 46.2 µM), inactives show at the top dose activity change, negative = growth inhibition, most hits filed as inhibitors; chicken DT40 Tdp1-/-;hTDP1 cells + 20 nM CPT, ATP luminescence, 48 h; also: nearly all actives have a fitted effect of over 55% in size
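Cell growth measured by CellTiter-Glo luminescence after a minimum 48 h, 37 C compound exposure with 20 nM CPT in Tdp1-knockout DT40 cells stably expressing hTDP1, seeded 400/well; qHTS titration format.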
KB-V1 cytotox: KB-V1 MDR subline cytotoxicity. KB-V1 MDR cells viability, CellTiter-Glo, 72 h. Potency, µM (doses to about 46.1 µM), most hits filed as cytotoxic. 400,000 compounds, 3.4% hits; also: nearly all actives have a fitted effect of over 60% in size
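Cytotoxicity toward P-gp-expressing KB-V1 cells was determined as loss of CellTiter-Glo luminescence after 72 h at 37 degrees C. Compounds were tested in quantitative HTS format across a concentration range, with curves fitted to normalized data.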
HT1080NT lethal: kills 2HG-producing HT-1080-NT fibrosarcoma cells; HT-1080-NT fibrosarcoma viability, CellTiter-Glo ATP luminescence, 48 h; Potency, µM (doses to about 46.1 µM), without a hit: at the top dose activity, negative = less viability, most hits filed as cytotoxic; 360,000 compounds, 1.6% hits; AID 686970;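 also: NT is the 2HG producing partner of a matched IDH1 knockdown line; 0% = DMSO-treated cells and -100% = media-only wells without cells; nearly all actives have a fitted effect of over 55% in size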
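HT-1080-NT fibrosarcoma cells (2HG-overproducing), 750 cells/well in RPMI with 5% FBS, dosed after 2 h and incubated 48 h at 37C. CellTiter-Glo luminescence normalized to DMSO and no-cell wells; concentration-response curves fitted and classed.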
DT40 TDP1 no CPT: qHTS for Inhibitors of human tyrosyl-DNA phosphodiesterase 1 (TDP1): qHTS in cells in absence of CPT; DT40 Tdp1-/- hTDP1 cells, no CPT, ATP luminescence, 48 h; Potency, µM (series often up to 46.2 µM), for inactives: at the highest dose activity change, negative = growth inhibition, most hits filed as inhibitors; 420,000 compounds, 15% hits; also: nearly all actives have a fitted effect of over 55% in size
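No-CPT arm: Tdp1-/-;hTDP1 DT40 cells (400/well) plus compounds, incubated ≥48 hr at 37 °C. Readout CellTiter-Glo luminescence.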
HT1080 IDH1KD tx: toxicity to HT-1080 IDH1 knockdown cells (counter line); HT-1080 IDH1 knockdown viability, ATP luminescence, 48 h; AID 686971; 360,000 compounds, 2% hits; Potency, µM (series often up to 46.1 µM), inactives show top-dose activity, negative = toxicity, most hits filed as cytotoxic;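 also: 0% = DMSO wells and -100% = cell-free medium wells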
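HT-1080-IDH1KD cells (IDH1 knocked down), 750/well in RPMI with 5% FBS, treated with compound 48 h at 37 degrees C. Viability by CellTiter-Glo luminescence, normalised to DMSO and no-cell wells; concentration-response curves classed.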
* = called active by the depositor; i = inactive; u = inconclusive; x = no result given; [ ] = dose if it differs, or a comment. Calls follow the shape of the dose curve; as a rule, active = well fitted curve in the direction sought with a large enough effect; inconclusive = small, poorly fitted or top-dose-only effect, or another doubt; inactive = no such curve, though single readings can be large; an effect the other way counts as inactive or inconclusive. Unless noted, % is scaled to controls: 0 for no effect and ±100 for the full control effect; potency is read from the fitted curve at half-maximal effect.

SMILES	KB-3-1 cytotox	TDP1 cell CPT	KB-V1 cytotox	HT1080NT lethal	DT40 TDP1 no CPT	HT1080 IDH1KD tx
COc1cccc(-c2nn(C)c3sc(C(=O)NCc4ccc(C)cc4)cc23)c1	i	u	u	-21%	u	-16%
CCCCNC(=O)c1onc(CSc2ccc(F)c(F)c2)c1C(=O)O	i	21µM*	u	-6%	-10%	0%
COc1ccc(N(CC(C)C)S(=O)(=O)c2nnc(NC(=O)CC(C)C)s2)cc1	i	3.7µM*	i	-4%	u	0%
CN(C)C(CNC(=O)c1cc(S(=O)(=O)N(C)c2ccc(F)cc2)ccc1Cl)c1ccco1 (centres undefined)	i	9.2µM*	u	2%	7.3µM*	5%
CC1ON=C(c2ccccn2)N(Cc2ccc(S(C)(=O)=O)cc2)C1=O (centres undefined)	i	-3%	i	19%	3%	0%
COc1ccc(C2=NOC(C)(c3nnc(-c4ccc(F)cc4)o3)C2)cc1 (centres undefined)	i	0%	i	5%	-25%	12%
CCC(=O)Nc1ccc2c(c1)OC[C@@H](C)N(Cc1cccc(F)c1)C[C@@H](C)[C@@H](OC)CN(C)C2=O	i	u	u	5%	23µM*	9%
O=C(NCc1ccccc1OC(F)(F)F)C1CCC(=O)N(CCCN2CCOCC2)C1 (centres undefined)	i	9%	i	8%	-1%	5%
CCN(CC)CCCNC(=O)c1oc2ccc(S(=O)(=O)N3CC(C)CC(C)C3)cc2c1C (centres undefined)	i	u	u	u	18µM*	26µM*
Cn1cc(C(=O)NCc2ccccc2Cl)c(=O)c2cc(S(=O)(=O)N3CCCCCC3)ccc21	i	u	i	x	u	x
CCN1CCN(c2ccc(S(=O)(=O)N3CCCCC3)cc2NC(=O)COc2ccc(Cl)c(C)c2)CC1	i	16µM*	i	-4%	13µM*	-14%
CCOc1ccccc1C(=O)Nc1ccccc1C(N)=O	i	-23%	13µM*	2%	-23%	-18%
COc1ccc(/C=C(\C#N)C(=O)Nc2cc(C)c(Cl)cc2OC)cc1O	21µM*	u	i	2%	-26%	4%
Cc1ccc(N2CCN(CC(O)COc3cccc(C)c3)CC2)cc1 (centres undefined)	i	23µM*	i	1%	u	-1%
O=C1CCC(C(=O)Nc2cccc(S(=O)(=O)Nc3ccccc3F)c2)=NN1	i	18µM*	i	u	13µM*	2%
CC1(C(=O)NS(=O)(=O)Cc2ccccc2)CCN1C(=O)Cc1cc(F)ccc1F (centres undefined)	i	-12%	i	19%	8%	29%
COc1ccc(CNC(=O)c2[nH]c(C(F)(F)F)nc2-c2ccccc2)cc1	i	-8%	i	-26%	u	-19%
Cc1cc(/C=C2\SC(=S)NC2=O)c(C)n1-c1ccc(O)cc1	u	-28%	i	u	6%	u
COc1cc(-c2cc(NC=O)c3ncc(-c4ccc(C(C)=O)cc4)n3c2)ccc1O	u	9.2µM*	i	u	8.2µM*	18µM*
COc1cc(NC(=O)Cn2c(=O)n(Cc3ccccc3OC)c(=O)c3cccnc32)cc(OC)c1	i	-13%	i	x	u	x
CCCCCc1ccc(OCCC[n+]2ccccc2)c(CCCCC)c1	12µM*	0.65µM*	i	3.7µM*	1µM*	5.2µM*
NC(=O)N/N=C\c1cc(Br)ccc1O	i	-10%	u	-4%	u	0%
CN1C(C(=O)NCc2ccco2)=CC(c2ccc(F)cc2)=NS1(=O)=O	i	5%	i	3%	6%	-2%
CC1Cc2cc(S(=O)(=O)N3CCN(C)CC3)ccc2N1C(=O)C1CC1 (centres undefined)	i	-6%	i	3%	10%	-5%
O=C(NCc1ccccc1F)c1ccc2c(c1)OCCO2	i	2%	i	-8%	7%	3%
SMILES	KB-3-1 cytotox	TDP1 cell CPT	KB-V1 cytotox	HT1080NT lethal	DT40 TDP1 no CPT	HT1080 IDH1KD tx
Cc1cccc(CN2CCC(C(N)=O)CC2)c1	i	2%	i	-17%	8%	-6%
Cc1ccc(C(=O)N/C(=C/c2ccc(-c3ccc([N+](=O)[O-])cc3)o2)C(=O)NCCCN(C)C)cc1	i	21µM*	i	23µM*	21µM*	u
CC(C)(C)n1nnnc1C(c1cc2cc3c(cc2[nH]c1=O)OCO3)N1CCN(c2ccccc2)CC1 (centres undefined)	i	-12%	u	5%	-18%	-5%
COc1ccc(C(=O)Nc2ccc(N3CCN(C(=O)C(C)C)CC3)cc2)cc1[N+](=O)[O-]	i	u	i	21%	12µM*	30%
Cc1ccc(S(=O)(=O)Nc2ccc(NC(=O)Nc3ccc(F)cc3F)cc2)cc1	u	u	23µM*	0%	u	-12%
O=C(c1ccc2c(c1)N(Cc1ccccc1)C(=O)c1ccccc1S2)N1CCCC1	i	16µM*	2.3µM*	9%	9.2µM*	2%
Cc1c(C(=O)N2CCCCC2)oc2ccc(S(=O)(=O)N3CC(C)CC(C)C3)cc12 (centres undefined)	i	18µM*	u	u	13µM*	u
COc1ccc(NC(=O)c2ccc3ccccc3n2)cc1S(=O)(=O)Nc1ccccc1Cl	i	u	i	3%	23µM*	0%
CC1=C(C(=O)Nc2ccc(C)cc2Cl)C2(CCCCC2)OC1=O	x	u	x	x	16µM*	x
COc1cccc(-c2cnc3c(NC=O)cc(-c4ccc(O)c(OC)c4)cn23)c1	u	-89%	i	u	2.3µM*	u
Cc1ccc(CC2SC(N=C(N)N)=NC2=O)cc1 (centres undefined)	i	9%	i	-1%	-1%	3%
C=CCNc1ncnc2c1[nH]c1ccc(Cl)cc12	8.2µM*	u	u	-1%	23µM*	-27%
CCN(CC)S(=O)(=O)c1ccc(Cl)c(NC(=O)c2ccccc2C)c1	i	u	u	-8%	23µM*	3%
COc1cccc2c(=O)c(SC(F)(F)C(F)C(F)(F)F)c(C)[nH]c12 (centres undefined)	u	u	i	u	18µM*	21µM*
COc1cc(OC)cc(C2=Cc3ccccc3C(CC(C)=O)N2c2ccc(-c3cccs3)cc2)c1 (centres undefined)	u	u	i	0%	21µM*	3%
CC1=C(C(=O)N2CCOCC2)CC(CC(=O)NC2CCCCC2)C(=O)N1CCCN1CCCC1=O (centres undefined)	i	-12%	i	12%	-15%	5%
CCN(C(=O)c1cc2c(=O)oc3ccc(C)cc3c2s1)c1ccccc1C	i	u	i	x	u	x
O=C(NCN1CCc2ccccc2C1)c1cnccn1	i	u	u	2%	23µM*	-14%
